According to PubChem BioAssay (NCATS):
Records with an inconclusive call do not appear. Entries that show only a call come without a potency. Active and inactive are the calls of the source. Calls follow the shape of the dose curve; as a rule, active = well fitted cell-killing curve with a large enough effect; inconclusive = small, poorly fitted or top-dose-only effect; inactive = flat fitted curve, though single readings scatter.

test: Cell Viability - NIH 3T3 (AID 541); details: NIH 3T3 cell viability, qHTS; activity change, negative = cytotoxicity: at 92.2 µM (top of the series); also: nearly all actives have a fitted effect of over 25% in size
Source text: NIH Chemical Genomics Center [NCGC]
NIH Molecular Libraries Screening Centers Network [MLSCN]
National Institutes of Environmental Health Sciences [NIEHS]
National Toxicology Program [NTP]
We have developed a 1536-well cell-based assay for quantitative high throughput screening (qHTS) against a number of cell lines to determine in vitro cytotoxicity of small molecules. This particular assay uses the NIH 3T3 fibroblast cell line which is established from NIH Swiss mouse embryo.
NCGC Assay Protocol Summary:
The CellTiter-Glo luminescent cell viability assay (Promega) is a homogeneous method to measure the number of viable cells in culture. The end point readout of this assay is based on quantitation of intracellular ATP, an indicator of metabolic activity, using the luciferase reaction. Luciferase catalyzes the oxidation of beetle Luciferin to oxyluciferin and light in the presence of ATP. The luminescent signal is proportional to amount of ATP present.
Using the CellTiter-Glo luminescent cell viability assay, the amount of cellular ATP was measured in the NIH 3T3 cell line with complete culture medium following compound treatment for 40 hours. The assay was performed in opaque white Kalypsys 1536-well plates. In the screen, tamoxifen and doxorubicin were used as positive controls. Library compounds were measured for their ability to cause acute toxicity in the cell line, as reflected by a decrease in intracellular ATP levels, in a concentration-dependent manner. […] AC50 values were determined from concentration-response data modeled with the standard Hill equation.
qHTS protocol for CellTiter Glo NIH 3T3 cellular assay
[Step] [Parameter] [Value] [Description]
1. Reagent; 5 uL; 1000 NIH 3T3 cells/well
2. Time; 5 hr; 37 °C incubation
4. Controls; 23 nL; Tamoxifen 0.34 uM to 100 uM & Doxorubicin 0.02 nM to 100 uM
5. Time; 40 hr; 37 °C incubation
6. Reagent; 5 uL; CellTiter Glo reagent
7. Time; 20 min; Room Temperature
8. Detection; Luminescence; Viewlux plate reader
Keywords: cell viability, cytotoxicity, NIH 3T3 cell line, luminescence, NTPHTS, NTPHTS_NCGC, NIEHS, EPA, DSSTox, MLSMR, MLSCN, NIH Roadmap, qHTS, NCGC
Potency is read from the fitted curve at half-maximal effect.

SMILES	Potency	activity change, negative = cytotoxicity
Cc1cc(CC(=O)O)n(C)c1C(=O)c1ccc(Cl)cc1	inactive	
CC12CCC(CC1)C(C)(C)O2	inactive	
[Cl][In]([Cl])[Cl]	inactive	
Oc1cccc(O)c1	inactive	
O=C1O[C@H]([C@@H](O)CO)C(O)=C1O	inactive	
Cc1cc2nc3c(=O)[nH]c(=O)nc-3n(C[C@H](O)[C@H](O)[C@H](O)CO)c2cc1C	inactive	
CC1(C)[C@@H]2CC[C@@]1(C)C(=O)C2	inactive	
COc1ccccc1O	inactive	
NCCNCCNCCNCCN	inactive	
CCCCCCCCCCCCOS(=O)(=O)O	inactive	
CCCCOC(=O)c1ccc(O)cc1	inactive	
NC(=O)N/N=C/c1ccc([N+](=O)[O-])o1		-81.4% (active)
COC(=O)C1=C(C)NC(C)=C(C(=O)OC)C1c1ccccc1[N+](=O)[O-]	2 µM (active)	
NCCNCCNCCN	inactive	
NC(=O)c1ncn([C@@H]2O[C@H](CO)[C@@H](O)[C@H]2O)n1	25.1 µM (active)	
